Assay outcomes (PubChem BioAssay)
hcDAF-12 act = H. contortus DAF-12 activation, primary screen | HEK293 hcDAF-12 lit1-tk-luc reporter, luminescence; 0% DMSO, 100% Δ7-dafachronic acid | activation, % at 6.8 µM | 1.4% of 370,000 active | AID 652067;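 active = activation above the mean of all tested compounds plus 3 SD, cut at about 5.5% in these data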;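 also: 100% = response to 3 µM Δ7-dafachronic acid high control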
DAX1 inh-1 = NR0B1 (DAX1) inhibition | P51843 | HEK293 Gal4-DAX1 luciferase reporter, luminescence | inhibition, % at 6.75 µM | 0.99% of 340,000 active | AID 504766;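 active = inhibition above the mean over all tested compounds plus 3 SD, cut at about 4.2% in these data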;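 also: 0% = DAX1-transfected cells with DMSO and 100% = empty-vector control cells with DMSO; inhibition shows as a rise in luminescence from relieved DAX1 repression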
Target sequence (P51843 207-470 limits assumed): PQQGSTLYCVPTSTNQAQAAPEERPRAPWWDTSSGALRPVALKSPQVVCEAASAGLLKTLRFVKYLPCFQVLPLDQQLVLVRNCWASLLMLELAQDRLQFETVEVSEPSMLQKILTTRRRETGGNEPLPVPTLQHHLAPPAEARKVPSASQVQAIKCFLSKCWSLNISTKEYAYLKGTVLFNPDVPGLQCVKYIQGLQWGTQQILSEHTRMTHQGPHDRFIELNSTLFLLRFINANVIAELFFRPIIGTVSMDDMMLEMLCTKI
DAX1 inh-2 = blocks DAX1 repression of SF-1 activated StAR promoter | HEK293T StAR-luciferase reporter, SF-1/DAX-1 repression relief | inhibition, % at 6.8 µM | 1.1% of 370,000 active;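 active = inhibition above the mean over all tested compounds plus 3 SD, cut at about 3.6% in these data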;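 also: 0% = DAX-1 cells with DMSO and 100% = cells lacking DAX-1 with DMSO; higher inhibition means more luminescence from relief of DAX-1 repression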
ssDAF-12 act = activates DAF-12 receptor from parasite S. stercoralis | 1% of 370,000 active | HEK293 ssDAF-12/GRIP1 lit1-tk-luc reporter, luminescence; % of 3 µM dafachronic acid response | activation, % at 6.8 µM;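 active = activation above the mean over all tested compounds plus 3 SD, cut at about 0.9% in these data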;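 also: 0% = DMSO-only wells and 100% = 3 µM delta7-dafachronic acid wells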
hgDAF12 agonist = activates the H. glycines DAF-12 receptor ligand-binding domain; HEK293 GAL4-hgDAF12 UAS-luciferase reporter, agonist luminescence; normalized to butyrate control; activation, % at 6.8 µM; 1.8% of 370,000 active;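 active = activation above a cutoff set at the mean of all screened compounds plus 3 SD, cut at about 10% in these data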;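 also: 0% = DMSO wells and 100% = sodium butyrate wells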
LXR ag = activates human LXR-beta, counter-screen for hcDAF-12 agonists | 3,400 tested, under 10 active | HEK293 Gal4-LXR tk-luc reporter, luminescence, 24 h; normalized: DMSO 0%, positive control 100% | activation, % at 6.8 µM | shares compounds with hcDAF-12 act;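 active = mean percent activation of the reporter above a cutoff set as the average over tested compounds plus their standard deviation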
hcDAF12 conf = hcDAF-12 agonism, confirmation assay; shares compounds with hcDAF-12 act; HEK293 hcDAF-12 lit1-tk-luc reporter, luminescence; % of Δ7-dafachronic acid response; activation, % at 6.8 µM; 61% of 3,400 active; AID 743032;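 active = mean activation across triplicate tests above the threshold derived from the earlier primary screen, cut at about 5.5% in these data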;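 also: 0% = DMSO only wells and 100% = 3 µM Δ7-dafachronic acid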
The depositor's hits bear a star. The list is not random: actives were taken first. Their share in the collection is about 4.1%.

What do the screens show for `Cc1ccc2nc(-c3sc4nc(C)cc(C)c4c3N)[nH]c2c1`?
hcDAF-12 act: 16.6*; DAX1 inh-1: -0.2; DAX1 inh-2: 4.0*; ssDAF-12 act: 2.3*; hgDAF12 agonist: 4.3; LXR ag: 2.3; hcDAF12 conf: 24.3*

How did Oc1ccccc1-c1cc(-c2ccc(F)cc2)n[nH]1 do in these assays?
hcDAF-12 act: 18.6*; DAX1 inh-1: 10.9*; DAX1 inh-2: 2.6; ssDAF-12 act: 4.3*; hgDAF12 agonist: 21.8*; LXR ag: 2.0; hcDAF12 conf: 18.9*

Results for Cc1ccccc1NC(=O)c1cccc(NC(=O)c2ccccc2C(=O)O)c1 ?
hcDAF-12 act: 1.9; DAX1 inh-1: -1.0; DAX1 inh-2: -0.1; ssDAF-12 act: -1.4; hgDAF12 agonist: -0.3

Results for O=c1cc(O)nc(SCc2ccccc2)[nH]1 ?
hcDAF-12 act: 6.7*; DAX1 inh-1: 1.0; DAX1 inh-2: 0.2; ssDAF-12 act: -1.6; hgDAF12 agonist: -2.4; LXR ag: 0.0; hcDAF12 conf: 1.8

What do the screens show for `O=C1CC(c2cccs2)Sc2nc3ccccc3n21` (stereo unspecified)?
hcDAF-12 act: 7.5*; DAX1 inh-1: 1.3; DAX1 inh-2: 3.3; ssDAF-12 act: 1.6*; hgDAF12 agonist: 10.2; LXR ag: 1.2; hcDAF12 conf: 7.4*

How did COc1ccc(C2C(C(=O)N3CCN(c4ccccc4Cl)CC3)CC(=O)N2c2ccc(OC)cc2)cc1 (stereo unspecified) do in these assays?
hcDAF-12 act: -3.0; DAX1 inh-2: -0.9; ssDAF-12 act: -1.9; hgDAF12 agonist: -1.4

What do the screens show for `O=C(CSc1nc2sc3c(c2c(=O)n1-c1ccc(Cl)cc1)CCC3)Nc1ccc(C(=O)O)cc1`?
hcDAF-12 act: 7.9*; DAX1 inh-2: 0.7; ssDAF-12 act: -0.8; hgDAF12 agonist: -0.5; LXR ag: -0.2; hcDAF12 conf: 2.5

How did Cc1cnc(NC(=O)CSc2nnc(-c3ccccc3)o2)s1 do in these assays?
hcDAF-12 act: 8.4*; DAX1 inh-1: 6.4*; DAX1 inh-2: 3.3; ssDAF-12 act: 0.0; hgDAF12 agonist: 6.7; LXR ag: 0.7; hcDAF12 conf: 4.5

Results for COC(=O)[C@@]12CCCCC3=C1N(CCC3)C(=O)[C@H]2CC(=O)N1CCN(C(=O)C2CC2)CC1 ?
hcDAF-12 act: -1.2; DAX1 inh-2: 0.3; ssDAF-12 act: -1.0; hgDAF12 agonist: 2.0

Results for CC(C)CCNC(=S)Nc1ccc(F)cc1 ?
hcDAF-12 act: -1.2; DAX1 inh-1: -0.8; DAX1 inh-2: -0.9; ssDAF-12 act: -1.4; hgDAF12 agonist: 0.7

Results for O=C1CC(c2ccco2)Sc2nc3ccccc3n21 (stereo unspecified) ?
hcDAF-12 act: 9.8*; DAX1 inh-1: 0.9; DAX1 inh-2: 1.6; ssDAF-12 act: 2.8*; hgDAF12 agonist: 8.4; LXR ag: 0.3; hcDAF12 conf: 10.2*

How did O=c1c(-c2cccc3ccccc23)[n+]([O-])c2ccccc2n1O do in these assays?
hcDAF-12 act: 7.3*; DAX1 inh-1: -1.7; DAX1 inh-2: -0.8; ssDAF-12 act: -0.1; hgDAF12 agonist: 2.9; LXR ag: 0.0; hcDAF12 conf: 5.9*

How did CS(=O)(=O)Nc1ccc(C(=O)Nc2ccccc2Cl)cc1 do in these assays?
hcDAF-12 act: -0.1; DAX1 inh-2: -0.3; ssDAF-12 act: -1.2; hgDAF12 agonist: 5.0

How did Cc1ccc2nc3c(nc2c1)-c1ccccc1C3=O do in these assays?
hcDAF-12 act: 11.2*; DAX1 inh-1: 1.2; DAX1 inh-2: 0.9; ssDAF-12 act: 1.4*; hgDAF12 agonist: 4.4; LXR ag: 0.4; hcDAF12 conf: 6.2*

Results for C=CCn1c(=N)c(S(=O)(=O)c2ccc(C)c(C)c2)cc2c(=O)n3ccccc3nc21 ?
hcDAF-12 act: -0.2; DAX1 inh-1: -0.1; DAX1 inh-2: -0.9; ssDAF-12 act: -1.0; hgDAF12 agonist: 1.3
